# From the supplement of paper PMC6897291
# Columns and labels:
# [1] = test system: U-2932; experiment: growth inhibition by drug alone (1 - RLU/untreated control) (fraction); higher = stronger inhibition; details: 177Lu-lilotomab satetraxetan 0 ug/ml
# Summary of the method: (§1)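 With or without 18 h pretreatment by a radiolabelled anti-CD37 antibody conjugate (~600 MBq/mg; 0.5 µg/ml RIVA, 1 µg/ml U-2932), RIVA and U-2932 cells were washed and plated at 3,000 cells/well. Pre-printed compound doses were 10/100 nM for RIVA and 10/1,000 nM for U-2932. Growth inhibition uses RealTime-Glo RLU relative to the untreated no-drug wells. The calculation is 1 − RLU/mean of 48 such wells per plate, with reads daily from day 3 after 1 h at 37°C.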
# [2] = test system: RIVA; experiment: as above; details: 177Lu-lilotomab satetraxetan 0 ug/ml
# Summary of the method: as §1
# [3] = test system: U-2932; experiment: growth inhibition by drug plus 177Lu-lilotomab satetraxetan (1 - RLU/untreated control) (fraction); higher = stronger inhibition; details: 177Lu-lilotomab satetraxetan 1 ug/ml
# Summary of the method: as §1
# [4] = test system: RIVA; experiment: as above; details: 177Lu-lilotomab satetraxetan 0.5 ug/ml
# Summary of the method: as §1
smiles,measurement,setting,value
CN(N=O)C(=O)N[C@@H](C=O)[C@@H](O)[C@H](O)[C@H](O)CO [Streptozotocin (Zanosar)],growth inhibition by drug alone,"[1]; 10 nM, time (day): 3",-0.0672
same,growth inhibition by drug alone,"[1]; 10 nM, time (day): 4",-0.049
same,growth inhibition by drug alone,"[1]; 10 nM, time (day): 5",-0.0365
same,growth inhibition by drug alone,"[1]; 10 nM, time (day): 6",0.111
same,growth inhibition by drug alone,"[1]; 1000 nM, time (day): 3",-0.124
same,growth inhibition by drug alone,"[1]; 1000 nM, time (day): 4",-0.0755
same,growth inhibition by drug alone,"[1]; 1000 nM, time (day): 5",-0.109
same,growth inhibition by drug alone,"[1]; 1000 nM, time (day): 6",-0.156
same,growth inhibition by drug alone,"[2]; 10 nM, time (day): 3",-0.263
same,growth inhibition by drug alone,"[2]; 10 nM, time (day): 4",-0.268
same,growth inhibition by drug alone,"[2]; 10 nM, time (day): 5",-0.296
same,growth inhibition by drug alone,"[2]; 10 nM, time (day): 6",-0.472
same,growth inhibition by drug alone,"[2]; 100 nM, time (day): 3",-0.291
same,growth inhibition by drug alone,"[2]; 100 nM, time (day): 4",-0.295
same,growth inhibition by drug alone,"[2]; 100 nM, time (day): 5",-0.308
same,growth inhibition by drug alone,"[2]; 100 nM, time (day): 6",-0.376
same,growth inhibition by drug plus 177Lu-lilotomab satetraxetan,"[3]; 10 nM, time (day): 3",-0.0646
same,growth inhibition by drug plus 177Lu-lilotomab satetraxetan,"[3]; 10 nM, time (day): 4",-0.0512
same,growth inhibition by drug plus 177Lu-lilotomab satetraxetan,"[3]; 10 nM, time (day): 5",-0.0238
same,growth inhibition by drug plus 177Lu-lilotomab satetraxetan,"[3]; 10 nM, time (day): 6",0.118
same,growth inhibition by drug plus 177Lu-lilotomab satetraxetan,"[3]; 1000 nM, time (day): 3",-0.0995
same,growth inhibition by drug plus 177Lu-lilotomab satetraxetan,"[3]; 1000 nM, time (day): 4",-0.0176
same,growth inhibition by drug plus 177Lu-lilotomab satetraxetan,"[3]; 1000 nM, time (day): 5",-0.0119
same,growth inhibition by drug plus 177Lu-lilotomab satetraxetan,"[3]; 1000 nM, time (day): 6",0.0347
same,growth inhibition by drug plus 177Lu-lilotomab satetraxetan,"[4]; 10 nM, time (day): 3",0.377
same,growth inhibition by drug plus 177Lu-lilotomab satetraxetan,"[4]; 10 nM, time (day): 4",0.504
same,growth inhibition by drug plus 177Lu-lilotomab satetraxetan,"[4]; 10 nM, time (day): 5",0.521
same,growth inhibition by drug plus 177Lu-lilotomab satetraxetan,"[4]; 10 nM, time (day): 6",0.516
same,growth inhibition by drug plus 177Lu-lilotomab satetraxetan,"[4]; 100 nM, time (day): 3",0.38
same,growth inhibition by drug plus 177Lu-lilotomab satetraxetan,"[4]; 100 nM, time (day): 4",0.458
same,growth inhibition by drug plus 177Lu-lilotomab satetraxetan,"[4]; 100 nM, time (day): 5",0.481
same,growth inhibition by drug plus 177Lu-lilotomab satetraxetan,"[4]; 100 nM, time (day): 6",0.445
COc1cc2c(NC3CCN(C)CC3)nc(N3CCCN(C)CC3)nc2cc1OCCCN(C)C,growth inhibition by drug alone,"[1]; 10 nM, time (day): 3",0.0324
same,growth inhibition by drug alone,"[1]; 10 nM, time (day): 4",-0.0188
same,growth inhibition by drug alone,"[1]; 10 nM, time (day): 5",-0.094
same,growth inhibition by drug alone,"[1]; 10 nM, time (day): 6",-0.326
same,growth inhibition by drug alone,"[1]; 1000 nM, time (day): 3",-0.0483
same,growth inhibition by drug alone,"[1]; 1000 nM, time (day): 4",-0.0744
same,growth inhibition by drug alone,"[1]; 1000 nM, time (day): 5",-0.125
same,growth inhibition by drug alone,"[1]; 1000 nM, time (day): 6",-0.235
same,growth inhibition by drug alone,"[2]; 10 nM, time (day): 3",-0.117
same,growth inhibition by drug alone,"[2]; 10 nM, time (day): 4",-0.195
same,growth inhibition by drug alone,"[2]; 10 nM, time (day): 5",-0.474
same,growth inhibition by drug alone,"[2]; 10 nM, time (day): 6",-0.819
same,growth inhibition by drug alone,"[2]; 100 nM, time (day): 3",-0.568
same,growth inhibition by drug alone,"[2]; 100 nM, time (day): 4",-0.503
same,growth inhibition by drug alone,"[2]; 100 nM, time (day): 5",-0.528
same,growth inhibition by drug alone,"[2]; 100 nM, time (day): 6",-0.706
same,growth inhibition by drug plus 177Lu-lilotomab satetraxetan,"[3]; 10 nM, time (day): 3",-0.0493
same,growth inhibition by drug plus 177Lu-lilotomab satetraxetan,"[3]; 10 nM, time (day): 4",-0.0119
same,growth inhibition by drug plus 177Lu-lilotomab satetraxetan,"[3]; 10 nM, time (day): 5",0.0125
same,growth inhibition by drug plus 177Lu-lilotomab satetraxetan,"[3]; 10 nM, time (day): 6",0.00172
same,growth inhibition by drug plus 177Lu-lilotomab satetraxetan,"[3]; 1000 nM, time (day): 3",-0.0195
same,growth inhibition by drug plus 177Lu-lilotomab satetraxetan,"[3]; 1000 nM, time (day): 4",-0.0136
same,growth inhibition by drug plus 177Lu-lilotomab satetraxetan,"[3]; 1000 nM, time (day): 5",0.00791
same,growth inhibition by drug plus 177Lu-lilotomab satetraxetan,"[3]; 1000 nM, time (day): 6",0.0785
same,growth inhibition by drug plus 177Lu-lilotomab satetraxetan,"[4]; 10 nM, time (day): 3",0.365
same,growth inhibition by drug plus 177Lu-lilotomab satetraxetan,"[4]; 10 nM, time (day): 4",0.464
same,growth inhibition by drug plus 177Lu-lilotomab satetraxetan,"[4]; 10 nM, time (day): 5",0.475
same,growth inhibition by drug plus 177Lu-lilotomab satetraxetan,"[4]; 10 nM, time (day): 6",0.499
same,growth inhibition by drug plus 177Lu-lilotomab satetraxetan,"[4]; 100 nM, time (day): 3",0.316
same,growth inhibition by drug plus 177Lu-lilotomab satetraxetan,"[4]; 100 nM, time (day): 4",0.452
same,growth inhibition by drug plus 177Lu-lilotomab satetraxetan,"[4]; 100 nM, time (day): 5",0.453
same,growth inhibition by drug plus 177Lu-lilotomab satetraxetan,"[4]; 100 nM, time (day): 6",0.469
O=C(Nc1ncc([N+](=O)[O-])s1)c1ccc([N+](=O)[O-])c(Cl)c1,growth inhibition by drug alone,"[1]; 10 nM, time (day): 3",0.119
same,growth inhibition by drug alone,"[1]; 10 nM, time (day): 4",0.0794
same,growth inhibition by drug alone,"[1]; 10 nM, time (day): 5",0.00802
same,growth inhibition by drug alone,"[1]; 10 nM, time (day): 6",0.0242
same,growth inhibition by drug alone,"[1]; 1000 nM, time (day): 3",0.153
same,growth inhibition by drug alone,"[1]; 1000 nM, time (day): 4",0.14
same,growth inhibition by drug alone,"[1]; 1000 nM, time (day): 5",0.0538
same,growth inhibition by drug alone,"[1]; 1000 nM, time (day): 6",0.129
same,growth inhibition by drug plus 177Lu-lilotomab satetraxetan,"[3]; 10 nM, time (day): 3",0.064
same,growth inhibition by drug plus 177Lu-lilotomab satetraxetan,"[3]; 10 nM, time (day): 4",0.0915
same,growth inhibition by drug plus 177Lu-lilotomab satetraxetan,"[3]; 10 nM, time (day): 5",0.164
same,growth inhibition by drug plus 177Lu-lilotomab satetraxetan,"[3]; 10 nM, time (day): 6",0.259
same,growth inhibition by drug plus 177Lu-lilotomab satetraxetan,"[3]; 1000 nM, time (day): 3",0.142
same,growth inhibition by drug plus 177Lu-lilotomab satetraxetan,"[3]; 1000 nM, time (day): 4",0.136
same,growth inhibition by drug plus 177Lu-lilotomab satetraxetan,"[3]; 1000 nM, time (day): 5",0.179
same,growth inhibition by drug plus 177Lu-lilotomab satetraxetan,"[3]; 1000 nM, time (day): 6",0.3
same,growth inhibition by drug plus 177Lu-lilotomab satetraxetan,"[4]; 10 nM, time (day): 3",0.666
same,growth inhibition by drug plus 177Lu-lilotomab satetraxetan,"[4]; 10 nM, time (day): 4",0.663
same,growth inhibition by drug plus 177Lu-lilotomab satetraxetan,"[4]; 10 nM, time (day): 5",0.69
same,growth inhibition by drug plus 177Lu-lilotomab satetraxetan,"[4]; 10 nM, time (day): 6",0.688
same,growth inhibition by drug plus 177Lu-lilotomab satetraxetan,"[4]; 100 nM, time (day): 3",0.605
same,growth inhibition by drug plus 177Lu-lilotomab satetraxetan,"[4]; 100 nM, time (day): 4",0.655
same,growth inhibition by drug plus 177Lu-lilotomab satetraxetan,"[4]; 100 nM, time (day): 5",0.669
same,growth inhibition by drug plus 177Lu-lilotomab satetraxetan,"[4]; 100 nM, time (day): 6",0.679
Cn1c(=O)c(F)c(Nc2ccc(I)cc2F)c2c(=O)n(C[C@@H](O)CO)cnc21,growth inhibition by drug alone,"[1]; 10 nM, time (day): 3",0.14
same,growth inhibition by drug alone,"[1]; 10 nM, time (day): 4",0.135
same,growth inhibition by drug alone,"[1]; 10 nM, time (day): 5",0.0576
same,growth inhibition by drug alone,"[1]; 10 nM, time (day): 6",-0.0158
same,growth inhibition by drug alone,"[1]; 1000 nM, time (day): 3",0.131
same,growth inhibition by drug alone,"[1]; 1000 nM, time (day): 4",0.169
same,growth inhibition by drug alone,"[1]; 1000 nM, time (day): 5",0.099
same,growth inhibition by drug alone,"[1]; 1000 nM, time (day): 6",0.12
same,growth inhibition by drug alone,"[2]; 10 nM, time (day): 3",0.0885
same,growth inhibition by drug alone,"[2]; 10 nM, time (day): 4",0.0594
same,growth inhibition by drug alone,"[2]; 10 nM, time (day): 5",-0.0237
same,growth inhibition by drug alone,"[2]; 10 nM, time (day): 6",-0.205
same,growth inhibition by drug alone,"[2]; 100 nM, time (day): 3",-0.0966
same,growth inhibition by drug alone,"[2]; 100 nM, time (day): 4",-0.077
same,growth inhibition by drug alone,"[2]; 100 nM, time (day): 5",-0.161
same,growth inhibition by drug alone,"[2]; 100 nM, time (day): 6",-0.342
same,growth inhibition by drug plus 177Lu-lilotomab satetraxetan,"[3]; 10 nM, time (day): 3",0.103
same,growth inhibition by drug plus 177Lu-lilotomab satetraxetan,"[3]; 10 nM, time (day): 4",0.169
same,growth inhibition by drug plus 177Lu-lilotomab satetraxetan,"[3]; 10 nM, time (day): 5",0.176
same,growth inhibition by drug plus 177Lu-lilotomab satetraxetan,"[3]; 10 nM, time (day): 6",0.21
same,growth inhibition by drug plus 177Lu-lilotomab satetraxetan,"[3]; 1000 nM, time (day): 3",0.189
same,growth inhibition by drug plus 177Lu-lilotomab satetraxetan,"[3]; 1000 nM, time (day): 4",0.254
same,growth inhibition by drug plus 177Lu-lilotomab satetraxetan,"[3]; 1000 nM, time (day): 5",0.249
same,growth inhibition by drug plus 177Lu-lilotomab satetraxetan,"[3]; 1000 nM, time (day): 6",0.347
same,growth inhibition by drug plus 177Lu-lilotomab satetraxetan,"[4]; 10 nM, time (day): 3",0.522
same,growth inhibition by drug plus 177Lu-lilotomab satetraxetan,"[4]; 10 nM, time (day): 4",0.484
same,growth inhibition by drug plus 177Lu-lilotomab satetraxetan,"[4]; 10 nM, time (day): 5",0.489
same,growth inhibition by drug plus 177Lu-lilotomab satetraxetan,"[4]; 10 nM, time (day): 6",0.487
same,growth inhibition by drug plus 177Lu-lilotomab satetraxetan,"[4]; 100 nM, time (day): 3",0.579
same,growth inhibition by drug plus 177Lu-lilotomab satetraxetan,"[4]; 100 nM, time (day): 4",0.588
same,growth inhibition by drug plus 177Lu-lilotomab satetraxetan,"[4]; 100 nM, time (day): 5",0.55
same,growth inhibition by drug plus 177Lu-lilotomab satetraxetan,"[4]; 100 nM, time (day): 6",0.496
